Measured values as given in PubChem BioAssay AID504550 (Sanford-Burnham Center for Chemical Genomics, 2011).
Some of the results follow. Calls of active or inactive are those of the source.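 How the source made its calls: active means mean activation at 20 µM of at least 40%; inactive means the rest.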

target: Neurotensin receptor type 1 (Homo sapiens) (UniProt P30989); assay: beta-arrestin-GFP spots via human NTR1 – imaging, U2OS cells, single concentration, confirmation (AID 504550); settings: NTR1-U2OS beta-arrestin-GFP translocation imaging; at 20 µM; hits give high values;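 further: 0% = DMSO without peptide and 100% = 100 nM NTR1 peptide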
Sequence (P30989 whole entry, looked up): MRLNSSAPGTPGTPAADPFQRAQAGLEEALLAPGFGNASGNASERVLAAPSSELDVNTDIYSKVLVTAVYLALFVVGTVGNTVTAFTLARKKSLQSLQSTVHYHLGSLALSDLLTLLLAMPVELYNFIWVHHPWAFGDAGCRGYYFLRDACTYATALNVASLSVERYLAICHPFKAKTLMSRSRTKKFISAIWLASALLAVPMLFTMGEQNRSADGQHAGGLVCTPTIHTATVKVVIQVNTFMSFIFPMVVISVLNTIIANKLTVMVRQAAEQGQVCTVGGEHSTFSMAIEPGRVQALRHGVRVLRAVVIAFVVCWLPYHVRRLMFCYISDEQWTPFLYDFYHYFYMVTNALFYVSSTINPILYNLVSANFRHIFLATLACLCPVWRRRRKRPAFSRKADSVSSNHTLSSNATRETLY

activation, active:
O=C(N/N=C/c1ccc(OC(=O)c2ccccc2Cl)cc1)c1ccc(O)cc1 50.1%, CCCCNc1c(-c2cccc(Sc3ccc(OC)cc3)c2)nc2ccccn12 68.2%, COc1ccc(C(C[N+](=O)[O-])n2nc(C)cc2C)cc1 (stereo not given) 52.4%, CC(C)(C)OC(=O)N1CCC(NC(=O)c2[nH]cnc2C(=O)N[C@@H](Cc2ccccc2)C(=O)OCc2ccccc2)CC1 51.5%, O=C(/C(=C/c1cccc(Cl)c1)c1nc2ccccc2[nH]1)c1ccccc1 62.5%, O=C(/C=C/c1ccc(Cl)c([N+](=O)[O-])c1)c1cccnc1 49.5%, CCCCCCCCCCOC(=O)Cn1c(COc2cccc(OC)c2)[n+](C)c2ccccc21 71.8%

activation, inactive:
CCOC(=O)CSC1=C(C#N)C(c2ccco2)C(C(=O)OCc2ccccc2)=C(C)N1 (stereo not given) 7.17%, O=C(N/N=C/c1c(Cl)[nH]c2ccccc12)c1sc2ccccc2c1Cl 21.7%, OC(CN=c1sc2ccccc2n1CC(O)COc1ccccc1)COc1ccccc1 (stereo not given) 18.2%, CN1/C(=C\C(=O)c2oc3ccccc3c2N)C(C)(C)c2ccccc21 15%, CC(C)c1ccccc1OCC(O)CN(CC(O)COc1cccc2ccccc12)C(C)C (stereo not given) 15.3%, CC(C)Cn1c(N)c(C(=O)NCc2cccs2)c2nc3ccccc3nc21 21%, CC(C)Oc1c(Br)cc(Br)cc1/C=N/NC(N)=S 26.4%, Nc1nc(Nc2ccccc2F)nc(NC2CCCCC2)c1[N+](=O)[O-] 13.2%, O=c1oc2ccccc2cc1-c1csc(Nc2ccc(O)cc2)n1 10.5%, Cc1cccc(-n2c(SCC(N)=O)nc3c(c2=O)C2(CCCCC2)Cc2ccccc2-3)c1 22.7%, Cc1cccc(-c2nc(Nc3ccc(O)cc3)c3ccccc3n2)c1 31.3%, COc1cccc(/C=N/Nc2cc(C)nc(-c3ccccc3O)n2)c1O 36.7%, Cc1ccc(NC(=O)COc2coc(CN3CCc4ccccc4C3)cc2=O)cc1Cl -2.38%
